Source: PubChem (several laboratories)
Granule exo inh: blocks lytic granule exocytosis | 0.66% of 360,000 active | inhibition, % at 10 µM | AID 651702 | TALL-104 LAMP-1 surface exposure, flow cytometry; cells stimulated with thapsigargin and PMA;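 active means inhibition above about 55%, limit read from the data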
GASC-1 inh: blocks human GASC-1 demethylase activity; Q9H3R0; GST-JMJD2C(1-420) H3K9me3 demethylation, DELFIA europium; inhibition, % at 2.35 µM; 0.069% of 330,000 active; AID 2099;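 active means more than half of a compound's replicate wells show inhibition beyond 50%, single wells judged on their own value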;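 further: signal counts dimethyl H3K9 product captured on neutravidin plate; 0% = median of DMSO wells and 100% = 0.3 times that DMSO median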
Target sequence (Q9H3R0 1-420 limits assumed): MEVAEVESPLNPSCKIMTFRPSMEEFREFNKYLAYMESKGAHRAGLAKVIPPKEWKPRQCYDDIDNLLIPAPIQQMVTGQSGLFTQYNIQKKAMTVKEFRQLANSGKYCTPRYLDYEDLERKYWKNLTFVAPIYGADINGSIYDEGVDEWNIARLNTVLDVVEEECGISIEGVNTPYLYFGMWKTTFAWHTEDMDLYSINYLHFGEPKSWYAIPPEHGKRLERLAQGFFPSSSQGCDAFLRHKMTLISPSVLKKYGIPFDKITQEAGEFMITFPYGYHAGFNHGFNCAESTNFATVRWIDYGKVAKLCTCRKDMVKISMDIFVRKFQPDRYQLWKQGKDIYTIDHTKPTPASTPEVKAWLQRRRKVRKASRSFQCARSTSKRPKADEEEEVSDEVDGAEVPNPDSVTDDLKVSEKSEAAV
M18AAP inhibitor: PfM18AAP enzyme inhibition. inhibition, % at 7.35 µM. 1.2% of 290,000 active. recombinant PfM18AAP, H-Glu-NHMec fluorogenic cleavage;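 active means inhibition above the campaign mean inhibition over all tested compounds plus 3 SD, cut at about 28% in these data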;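 further: 0% = plate median of test compound wells and 100% = 2 mM ZnCl2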
MIN6 prolif: inducers of beta-cell replication in MIN6 cells | MIN6 cells proliferation, ATPlite luminescence, 48 h; cells starved in 0.2% serum; 100% = growth in 10% serum | proliferation, % at 10 µM | 0.29% of 330,000 active | AID 2380;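 active means compounds whose signal lies at least 3.5 SD above the mean of all wells on their plate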;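 further: 0% = DMSO-treated cells in low-serum medium and 100% = 10% serum control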
SMARCA2 activ: activators of SMARCA2 function; MG213 cells, MMTV-luciferase reporter, dexamethasone, overnight; activation, % at 9.1 µM; 1% of 370,000 active; AID 652017; in the data active means activation above about 7.8%;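 further: 0% = vehicle wells and 100% = reference activator wells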
ALR inh: human ALR oxidase inhibition via reduced H2O2; P55789; purified ALR, DTT oxidation, H2O2 HRP-luminol luminescence; inhibition, % (concentration not given with the values); 3.8% of 290,000 active; AID 485317;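 active means mean replicate inhibition above about 79%, with every replicate also reaching it, limit read from the data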
Target sequence (P55789 whole entry, looked up): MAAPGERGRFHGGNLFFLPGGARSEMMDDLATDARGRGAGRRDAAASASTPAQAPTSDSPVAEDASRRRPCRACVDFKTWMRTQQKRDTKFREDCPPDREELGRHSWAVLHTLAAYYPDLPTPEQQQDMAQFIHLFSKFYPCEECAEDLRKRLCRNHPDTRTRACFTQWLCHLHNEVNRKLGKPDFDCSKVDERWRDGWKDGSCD
Active calls of the source: *. Sampled rows, rich in hits. Any-hit rate of the full collection: about 5.4%.

O=C(/C(=C/c1ccc(Cl)cc1)c1nc2ccccc2[nH]1)c1cccs1 was read as Granule exo inh 96.3*, GASC-1 inh 6.3, M18AAP inhibitor 3.5, MIN6 prolif -5.4 and ALR inh 2.7.
For COC(=O)[C@]12C[C@H](CC(=O)NCc3ccccc3)C(=O)N(Cc3ccc(Cl)cc3Cl)C1=C[C@H](COCc1ccccc1)O[C@@H]2C the results were SMARCA2 activ -2.8.
For CCOC(=O)[C@]12CCCC=C1N(Cc1ccc(OC)cc1)C(=O)[C@@H]2CC(=O)N1CCCCC1 the results were SMARCA2 activ -3.5.
For CCN1C(=O)/C(=C\c2ccc(F)cc2)N=C1SCC(=O)NCc1ccco1 the results were Granule exo inh 1.5, GASC-1 inh -0.6, M18AAP inhibitor -3.9, MIN6 prolif 0.0, SMARCA2 activ 6.6 and ALR inh 95.3*.
NNS(=O)(=O)c1ccc2c(c1)Cc1cc(S(=O)(=O)NN)ccc1-2 was read as Granule exo inh -12.8, GASC-1 inh 8.6, M18AAP inhibitor 3.5, MIN6 prolif -0.8, SMARCA2 activ 1.9 and ALR inh 98.8*.
Screening CCOC(=O)N1CCN(C(=O)C[C@H]2C[C@@]3(C(=O)OC)C(=C[C@H](C(C)(C)C)O[C@@H]3C)N(Cc3ccc4c(c3)OCO4)C2=O)CC1 returned SMARCA2 activ -4.3.
For Nc1[nH]c(C(=O)c2ccccc2)c(-c2ccc(Cl)c(F)c2)c1C(=O)c1c[nH]c2ccccc12 the results were SMARCA2 activ -1.6.
CC(=O)N(C)C1=C(N2CCOCC2)C(=O)c2ccccc2C1=O was read as Granule exo inh 12.2, GASC-1 inh 98.7*, M18AAP inhibitor 4.4, MIN6 prolif -5.5 and ALR inh -40.3.
For CC1=NNC(=O)C1CC(=O)N/N=C/C(C)=C/c1ccccc1 (configuration not stated) the results were Granule exo inh 4.0, GASC-1 inh 2.1, M18AAP inhibitor -3.5, MIN6 prolif -2.9, SMARCA2 activ 0.3 and ALR inh 94.1*.
Screening CCOC(=O)[C@@]12CN(C(=O)OC(C)(C)C)CC=C1N(Cc1ccc(OC)cc1)C(=O)[C@H]2CC(=O)NCc1ccccc1 returned SMARCA2 activ -4.3.
Cc1ccccc1NC(=O)c1ccc2c(c1)N(C)CCS2 was read as Granule exo inh -6.0, GASC-1 inh 8.1, M18AAP inhibitor -1.9, MIN6 prolif -0.4, SMARCA2 activ 1.2 and ALR inh 97.6*.
`COc1cccc(CNC(=O)CSCC(=O)Nc2ccc(C)cc2)c1` gave Granule exo inh -3.3, GASC-1 inh -3.5, MIN6 prolif 0.8, SMARCA2 activ -0.4 and ALR inh 99.1*.
`COC(=O)[C@]12C[C@H](CC(=O)NCc3ccc(C)o3)C(=O)N(Cc3ccc(Cl)cc3Cl)C1=C[C@H](C1CCCC1)O[C@@H]2C` gave SMARCA2 activ -5.1.
CC(=O)c1ccc(NC(=S)NCCc2ccc(S(N)(=O)=O)cc2)cc1 was read as Granule exo inh -2.2, GASC-1 inh -6.9, M18AAP inhibitor 0.0, MIN6 prolif -0.5, SMARCA2 activ 1.4 and ALR inh 26.4.
CCOc1ccc(NC(=O)CSc2nnc(-c3n[nH]c4c3CCC4)n2N)cc1 was read as SMARCA2 activ 0.2.
Screening Cc1cc(C)nc(SCSc2nc(C)cc(C)n2)n1 returned Granule exo inh -2.9, GASC-1 inh -4.3, M18AAP inhibitor -0.9 and SMARCA2 activ -1.5.
O=C1NC(=O)/C(=C/c2ccc(O)cc2)S1 was read as Granule exo inh -1.3, GASC-1 inh 2.5, M18AAP inhibitor 1.2, MIN6 prolif 1.6, SMARCA2 activ -0.5 and ALR inh 99.0*.
COc1cc(SC#N)ccc1N=Cc1c(C)[nH]n(-c2cccc3ccccc23)c1=O was read as GASC-1 inh -12.1, M18AAP inhibitor -11.0, MIN6 prolif -5.4 and ALR inh 98.8*.
`COC(=O)/C(C#N)=C/c1c[nH]c2ccccc12` gave Granule exo inh -2.6, GASC-1 inh -1.1, M18AAP inhibitor -5.8, MIN6 prolif 2.0, SMARCA2 activ 1.4 and ALR inh -6.7.
Screening COC(=O)c1cc(-c2cnc(OC)nc2OC)c(=O)n2c1CCC2 returned SMARCA2 activ -2.3.
For CCOC(=O)c1c(NC(=O)C2CC(Cl)=CCC2C(=O)O)sc2c1CCCCC2 (configuration not stated) the results were Granule exo inh 1.2, GASC-1 inh 3.5, M18AAP inhibitor 12.1, MIN6 prolif -5.0 and ALR inh 97.7*.
Screening O=C(NCCN1CCC(Cc2ccccc2)CC1)C1CCCN(S(=O)(=O)c2cccs2)C1 (configuration not stated) returned SMARCA2 activ -3.9.
For Cc1cc(S(=O)(=O)N2CCN(c3ccccc3O)CC2)c(C)s1 the results were Granule exo inh 1.4, GASC-1 inh 1.7, M18AAP inhibitor 3.5, MIN6 prolif 2.5, SMARCA2 activ -1.9 and ALR inh 98.1*.
CCOc1ccc(NC(=O)CSC2=NCCN2)cc1 was read as Granule exo inh 1.8, GASC-1 inh -4.3, M18AAP inhibitor 20.0, MIN6 prolif -1.6, SMARCA2 activ -4.0 and ALR inh 98.6*.
Screening O=S(=O)(c1ccc(C(F)(F)F)cc1)N1CCCc2nc(-c3ccc(F)cc3)ccc21 returned SMARCA2 activ -1.8.
COc1cc(/C=C2\SC(=O)NC2=O)ccc1Oc1ccc([N+](=O)[O-])cn1 was read as Granule exo inh 7.5, GASC-1 inh -6.5, M18AAP inhibitor 3.4, MIN6 prolif -2.1, SMARCA2 activ 1.9 and ALR inh 97.5*.
`COc1ccc(/C=N/NC(=O)c2cccnc2)cc1` gave Granule exo inh -0.3, GASC-1 inh -6.6, M18AAP inhibitor 10.5, MIN6 prolif 1.3, SMARCA2 activ -2.3 and ALR inh -12.7.
Screening O=C(Nc1ccc2c(c1)CN(C(=O)Nc1ccc(F)cc1)CC2)c1ccccn1 returned Granule exo inh -19.9 and SMARCA2 activ -4.2.
`COc1ccccc1N1C(=O)CC(Nc2ccc(N3CCOCC3)cc2)C1=O` (configuration not stated) gave Granule exo inh 1.9, GASC-1 inh 2.5, M18AAP inhibitor 19.0, MIN6 prolif 0.7, SMARCA2 activ -2.7 and ALR inh 99.5*.
For O=C(COC(=O)c1cc(-c2ccc(Cl)s2)nc2ccccc12)NCc1ccco1 the results were Granule exo inh -8.8, GASC-1 inh -6.1, M18AAP inhibitor 6.1, MIN6 prolif -1.1, SMARCA2 activ 0.3 and ALR inh 91.8*.
Screening O=C(O)/C(CC(=O)c1ccc(Cl)cc1)=N/Nc1ccc([N+](=O)[O-])cc1[N+](=O)[O-] returned Granule exo inh -14.5, GASC-1 inh 4.9, M18AAP inhibitor 8.2, MIN6 prolif -0.2, SMARCA2 activ -3.2 and ALR inh 97.5*.
`N#Cc1cc(-c2ccccc2)oc1NC(=O)c1ccccc1` gave Granule exo inh 3.3, GASC-1 inh -0.9, M18AAP inhibitor -3.8, MIN6 prolif -2.0, SMARCA2 activ -0.6 and ALR inh 78.8*.
